Here are results for 100 molecules from PubChem BioAssay AID686978 (National Center for Advancing Translational Sciences (NCATS), 2013).

“And” between values parts separate entries of the source, which are not always exact repeats. Identical values can stand only once. In all, about 420,000 compounds went through this assay and about 64,000 (15%) were called active. Not shown: some 27% with an inconclusive outcome. Calls follow the shape of the dose curve; as a rule, active = well fitted inhibition curve with a large enough effect; inconclusive = small, poorly fitted or top-dose-only effect; inactive = flat fitted curve, though single readings scatter. The list is a sample of the results. A call without a number means that no potency is given here.
Potency is read from the fitted curve at half-maximal effect.

The assay in a line: qHTS for Inhibitors of human tyrosyl-DNA phosphodiesterase 1 (TDP1): qHTS in cells in absence of CPT. Also: nearly all actives have a fitted effect of over 55% in size. The following applies: DT40 Tdp1-/- hTDP1 cells, no CPT, ATP luminescence, 48 h; activity change, negative = growth inhibition: at 46.2 µM (top of the series). Summed up: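 Readout: luminescence from CellTiter-Glo after 30 min in the dark at RT. Cells: DT40 Tdp1-/- with stable hTDP1, 400/well. Exposure: compounds alone, ≥48 hr, 37 °C.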
`COC(=O)c1ccc(S(=O)(=O)N(CCO)Cc2ccccc2)n1C`: the Potency result is “inactive”.

For the molecule `O=C1COc2ccc(C(=O)COC(=O)CCOc3ccccc3)cc2N1`, the Potency result is “inactive”.

On to `CCOC(=O)CSC1=C(C#N)C(c2sccc2C)CC(=O)N1` (stereo not given), for which the Potency was 3.55 µM (active).

Regarding `CC1=NN(C(C)C)C(=O)C1`, the Potency result is “inactive”.

As to `CC1CCN(C(=O)COC(=O)CCC(=O)c2cccs2)CC1`, the Potency result was “inactive”.

In the case of `COc1ccc(N2C(=O)CCC(C(=O)N(C)C3CCCCC3)C2c2ccc(OC)c(OC)c2)cc1` (stereo not given), the Potency entry is “inactive”.

With `CC1CCCC(NC(=O)CN2CCN(Cc3ccc(Cl)cc3)C2=O)C1C` (stereo not given), the Potency is 23.1 µM (active).

Turning to `CCOC(=O)C1=C(c2ccccc2)NC(=O)NC1c1cc(OC)c(OC)cc1OC` (stereo not given), the Potency entry was “inactive”.

For `CCCNC(=O)c1cc(C2CCCCN2S(=O)(=O)c2cn(C)cn2)on1` (stereo not given), the Potency entry is “inactive”.

Consider `O=C(Cc1nc2ccccc2[nH]c1=O)c1ccc(Cl)cc1`, for which the Potency entry is “inactive”.

In the case of `O=C(NC1(C(F)(F)F)N=C2SCCN2C1=O)c1ccco1` (stereo not given), the Potency result is “inactive”.

As for `CCOc1ccccc1NC(=O)CSc1ncc(S(=O)(=O)c2ccc(C(C)(C)C)cc2)c(=O)[nH]1`, the Potency result was “inactive”.

For the molecule `O=C(Cn1cc(C(=O)C2CC2)c2ccccc21)Nc1ccccc1Cl`, the Potency result is “inactive”.

For `Cc1ccnc(NC(=O)C(C)N2C(=O)c3ccccc3C2=O)c1` (stereo not given), the Potency entry is “inactive”.

Regarding `COc1ccccc1N1CCN(c2ncnc3onc(-c4ccc(F)cc4)c23)CC1`, the Potency is 18.4 µM (active).

Regarding `Cc1ccc(C(=O)NCCNC(=O)c2cnccn2)cc1`, the Potency result is “inactive”.

In the case of `C[C@@H]1CN([C@H](C)CO)C(=O)c2cc(Br)cnc2O[C@@H]1CN(C)Cc1cncnc1`, the Potency result is “inactive”.

Take `O=C(O)CCCCc1nc2ccccc2s1`: the Potency result was “inactive”.

Regarding `CCCCN(C(=O)CCNC(=O)NC12CC3CC(CC(C3)C1)C2)c1c(N)n(CCCC)c(=O)[nH]c1=O`, the Potency entry is “inactive”.

As to `CC(C)NC(=O)NC(=O)COC(=O)c1ccc(NC(=O)CC#N)cc1`, the Potency result is “inactive”.

As for `CC1CCCCN1S(=O)(=O)c1ccc(F)c(C(=O)Nc2ccccc2C(F)(F)F)c1` (stereo not given), the Potency was 18.4 µM (active).

As for `CCC1(C)COC(c2ccc(OC)c(OC)c2)OC1` (stereo not given), the Potency result is “inactive”.

Consider `Cc1ccc(NC(=O)NC(=O)c2ccccc2)cc1F`, for which the Potency result was “inactive”.

With `CC[C@]1(O)C[C@@H]2CN(CCc3c([nH]c4ccccc34)[C@@](C(=O)OC)(c3cc4c(cc3OC)N(C)[C@H]3[C@@](O)(C(=O)OC)[C@H](OC(C)=O)[C@]5(CC)C=CCN6CC[C@]43[C@@H]65)C2)C1`, the Potency was 51.7 nM (active) and 59.6 nM (active) and 82 nM (active).

As to `Cc1cc(C)c2nc(NC(=O)c3ccc4c(c3)OCO4)sc2c1`, the Potency entry is “inactive”.

On to `CCN(CC)Cc1c(C(=O)N/N=C/c2cccc(OCc3ccc(F)cc3)c2)nnn1-c1nonc1N`, for which the Potency result is “inactive”.

Take `CC1=CC2=NC(=O)CC(C)(C(=O)N(CC(=O)NC(C)(C)C)Cc3ccccc3)N2C=C1` (stereo not given): the Potency result is “inactive”.

For the molecule `COCCN(C(=O)COC(=O)Cc1cccc(OC)c1)c1c(N)n(Cc2ccccc2)c(=O)[nH]c1=O`, the Potency result was “inactive”.

For `CCSc1nnc(NC(=O)c2cc(=O)c3cc(C)c(C)cc3o2)s1`, the Potency entry was “inactive”.

As to `COCC(C)NC(=O)COc1nncc2ccccc12` (stereo not given), the Potency result is “inactive”.

`COc1ccc(N2CCN(C(=O)CCc3nc(-c4ccc(C)cc4)no3)CC2)cc1`: the Potency entry was “inactive”.

For `O=C(Nc1ccc(Br)cn1)c1ccc([N+](=O)[O-])cc1Cl`, the Potency result was “inactive”.

With `Cc1c(CCO)c(=O)n(-c2ccccc2)n1S(=O)(=O)c1ccc(F)cc1`, the Potency entry was “inactive”.

On to `Cn1c(CCN2CCCCCC2)nc2cc(NC(=O)Nc3ccccc3)ccc21`, for which the Potency was 23.1 µM (active).

In the case of `Cc1csc(NC(=O)CSc2nc(=O)n(CCCN(C)C)c3c2CCC3)n1`, the Potency result is “inactive”.

Turning to `O=C(NC(=S)Nc1ccc(S(=O)(=O)Nc2ncccn2)cc1)c1cccc(Br)c1`, the Potency result is “inactive”.

In the case of `O=C(COC(=O)/C=C/c1ccc(Cl)cc1)NC1CCS(=O)(=O)C1` (stereo not given), the Potency was 18.4 µM (active).

With `COc1cc(CO)ccc1OCC(=O)Nc1cccc2ccccc12`, the Potency result was “inactive”.

`O=C(NCc1cccc(Cl)c1)C1CCN(c2nnc(N3CCCC3=O)s2)CC1`: the Potency result was “inactive”.

As to `Cc1c(Cl)cccc1NC(=O)NCCCN1CCCC1=O`, the Potency result was “inactive”.

For the molecule `Cn1nnc2cc(C(=O)NCCC3=CCCCC3)ccc21`, the Potency result is “inactive”.

Turning to `Cc1ccccc1N/N=C/c1ccc(N2CCOCC2)cc1`, the Potency result is “inactive”.

For the molecule `COc1cc(S(=O)(=O)N2CCN(C(=O)C3CC3)CC2)ccc1NC(C)=O`, the Potency result is “inactive”.

As to `CC(=O)c1nn(-c2ccccc2)c(=Nc2ccccc2)cc1C`, the Potency entry was “inactive”.

Regarding `CC(=O)NS(=O)(=O)c1ccc(NC(=S)NC(=O)C(C)(C)C)cc1`, the Potency entry is “inactive”.

As for `CN(C)CCNC(=O)/C(=C/c1cccc([N+](=O)[O-])c1)NC(=O)c1ccccc1`, the Potency result is “inactive”.

Consider `CC1(C)CC(=O)C=C(NC2CC(C)(C)NC(C)(C)C2)C1`, for which the Potency entry is “inactive”.

Consider `Cc1cccc(C)c1NC(=O)C(Cl)C(=O)c1ccccc1` (stereo not given), for which the Potency is 7.31 µM (active).

Regarding `COc1ccc(C(=O)OCC(=O)NCC2CCCO2)cc1[N+](=O)[O-]` (stereo not given), the Potency entry was “inactive”.

Regarding `COc1ccc(-c2cn3cccnc3n2)cc1`, the Potency result was “inactive”.

For `COc1ccc(C(=O)OCC(=O)NCC2CCCCC2)cc1S(=O)(=O)N1CCCc2ccccc21`, the Potency entry is “inactive”.

Regarding `Cc1cc(NC(=O)CCC(=O)N(CC(=O)NCC2CCCO2)c2ccccc2)no1` (stereo not given), the Potency result is “inactive”.

Regarding `C=CCn1c(=S)[nH]c2nc3c(cc2c1=O)COC(C)(C)C3`, the Potency result is “inactive”.

For the molecule `OCCN1CCN(C(=S)c2ccc(-c3ccccc3)cc2)CC1`, the Potency result is “inactive”.

As for `Cc1ccc(C23CC4CC(CC(C(=O)NCC(=O)O)(C4)C2)C3)cc1`, the Potency entry was “inactive”.

Consider `CC(=O)c1ccc(Nc2nc(C(N)c3ccccc3Cl)cs2)cc1` (stereo not given), for which the Potency was 11.6 µM (active).

Turning to `Cc1nc2nc(CSc3nc4ccccc4s3)cc(=O)n2[nH]1`, the Potency entry was “inactive”.

As for `OCCC1CN(Cc2ccc3nsnc3c2)CCN1C1CCCCC1` (stereo not given), the Potency entry is “inactive”.

With `COc1ccccc1C1/C(=C(/O)c2ccc(C)cc2)C(=O)C(=O)N1Cc1ccco1` (stereo not given), the Potency result is “inactive”.

With `O=C(COc1ccc(Cl)cc1)NCc1nnc(SCC(=O)NCC2CCCO2)o1` (stereo not given), the Potency result was “inactive”.

With `CN(C)/C=C(\C#N)C(=O)c1cccnc1Oc1cccc(F)c1`, the Potency entry was “inactive”.

`O=c1[nH]c(-c2ccccc2)c(-c2ccccc2)[nH]1`: the Potency entry was “inactive”.

`CCOC(=O)N1CCC(NC(=O)c2ccc3nc(N4CCOCC4)sc3c2)CC1`: the Potency result was “inactive”.

As for `CCOC(=O)c1[nH]cnc1C(=O)Nc1ccccc1C`, the Potency result is “inactive”.

On to `COc1ccc(OC)c(NC(=O)c2ccc3c(c2)CCN3S(C)(=O)=O)c1`, for which the Potency entry was “inactive”.

Regarding `COc1ccc(/C=C2\SC(=S)N(CCCC(=O)NC3CCCC3)C2=O)cc1OC`, the Potency was 16.4 µM (active).

On to `NC(=S)NN=Cc1ccc(OC(=O)COc2cc(Cl)c(Cl)cc2Cl)cn1`, for which the Potency is 5.8 µM (active).

In the case of `Cc1cccc(NC(=O)NC2(C)CCS(=O)(=O)C2)c1` (stereo not given), the Potency result was “inactive”.

Regarding `COc1ccc(Cl)cc1N(CC(=O)N/N=C/c1ccc(OCC(N)=O)cc1)S(C)(=O)=O`, the Potency entry was “inactive”.

With `COc1ccccc1NC(=O)C1=C(C)Nc2nnnn2C1c1cccc(Br)c1` (stereo not given), the Potency entry is “inactive”.

`O=C(Nc1cccc(C(=O)O)c1)/C(=C\c1ccccc1)NC(=O)c1ccc(Br)o1`: the Potency result was “inactive”.

In the case of `COC(=O)c1c(-c2ccc(C)cc2)csc1N`, the Potency result is “inactive”.

In the case of `CCOC(=O)c1oc2c(CN3CCN(C)CC3)c(O)ccc2c(=O)c1-c1ccc(Br)cc1`, the Potency entry is “inactive”.

With `CCCCNC(=O)C1(O)c2ccccc2NC(=O)N1c1ccc(Cl)cc1` (stereo not given), the Potency entry is “inactive”.

As to `COC(=O)[C@]12CCCCC=C1N(Cc1ccco1)C(=O)[C@H](CC(=O)NCCCCc1ccccc1)C2`, the Potency is 16.4 µM (active).

On to `COc1ccc(CCNc2nc(C)cc(C)n2)cc1OC`, for which the Potency result is “inactive”.

Consider `Cc1cc(Br)ccc1NC(=S)NC1CCCC1`, for which the Potency result is “inactive”.

Regarding `COc1cc(OC)cc(/C(N)=N/O)c1`, the Potency entry was “inactive”.

Take `O=C1c2ccccc2C(=O)N1CCCc1nc(-c2ccccc2)no1`: the Potency result is “inactive”.

With `CCOc1ccc(C(=O)NC2CCN(CC(=O)NCc3cccs3)CC2)cc1`, the Potency entry is “inactive”.

On to `CC(C)Cc1ccc(C(C)C(=N)N)cc1` (stereo not given), for which the Potency is 6.51 µM (active).

For `CCCC[C@@H]1CN=C(N)N1CCc1cccc(F)c1`, the Potency is 5.8 µM (active).

In the case of `O=C1C[C@@H]2c3c(cccc3CN1Cc1ccccc1)C[C@@H](O)[C@H]2O`, the Potency result was “inactive”.

For `C#CCN1CC(C)/C(=N/O)CC1C` (stereo not given), the Potency result is “inactive”.

As to `NS(=O)(=O)c1ccc(NC(=S)NC(=O)c2cccnc2)cc1`, the Potency entry is “inactive”.

Take `Nc1cccc(CCc2nc3ccccc3[nH]2)c1`: the Potency entry was “inactive”.

In the case of `Cn1cnc([N+](=O)[O-])c1Sc1ccccc1`, the Potency is 23.1 µM (active).

As for `Cc1ccc(S(=O)(=O)N2CCN(C(=O)CCC(=O)NC3CCCc4ccccc43)CC2)cc1` (stereo not given), the Potency result is “inactive”.

Regarding `O=C(Cc1c[nH]c2ccccc12)N/N=C/c1cccc(F)c1`, the Potency was 3.66 µM (active).

For `CCNCCC(=O)N1c2ccccc2Sc2ccc(NC(=O)OCC)cc21`, the Potency was 13 µM (active).

As to `COc1ccc(CC2c3cc(OC)c(OC)cc3CC[N+]2(C)CCC(=O)OCCCCCOC(=O)CC[N+]2(C)CCc3cc(OC)c(OC)cc3C2Cc2ccc(OC)c(OC)c2)cc1OC` (stereo not given), the Potency is 13 µM (active).

On to `Cc1cc(C)nc(NC(=O)C(C)N2C(=O)c3ccccc3C2=O)n1` (stereo not given), for which the Potency entry is “inactive”.

As for `CC(C)(C)NC(=O)CN(C(=O)c1ccc(Cl)nc1)c1cccc2ccccc12`, the Potency result is “inactive”.

On to `Cc1cc2c(cc1C)NC1(C[C@H]3CCC(=O)N4CC[C@@H](C1)[C@@H]34)C(=NC(C)(C)CC(C)(C)C)N2` (stereo not given in full), for which the Potency is 20 µM (active).

`C/C=C/C(=O)OCC(=O)Nc1ccc(F)cc1Cl`: the Potency entry is “inactive”.

As to `Cc1ccc(C(=O)CSc2ccccc2C(=O)O)cc1`, the Potency entry is “inactive”.

As for `CC1=CC2=NC(=O)/C(=C/c3coc4ccccc4c3=O)C(=N)N2O1`, the Potency result was “inactive”.

As for `Cc1nn2c(=O)cc(COC(=O)c3cccc(NC(=O)COc4ccccc4Cl)c3)nc2s1`, the Potency result was “inactive”.

For the molecule `Cc1ccccc1OCCOc1ccc([N+](=O)[O-])cc1/C=N/n1cnnc1`, the Potency was 1.46 µM (active).

Turning to `O=C(NC(=S)Nc1cccc(-c2ccc(CO)o2)c1)c1cccs1`, the Potency is 25.9 µM (active).
